# Data: PMC7862700, “An all-to-all approach to the identification of sequence-specific readers for epigenetic DNA modifications on cytosine”
# Experiments:
# Assay in all cases: DAPPL (digital affinity profiling via proximity ligation, sequencing); 10 mM Tris-HCl pH 7.5, 50 mM NaCl, 1 mM DTT, 4% glycerol, room temperature, 30 min; GST-TFs on glutathione beads, 16-mer random dsDNA library, 0.1% formaldehyde crosslink after washing; high values mean tight binding
# [1] = biological target: T1, FEV (Homo sapiens, UniProt Q99581 1-238); details: protein: recombinant; tags: N-terminal GST; dsDNA, one strand shown
# T1 sequence: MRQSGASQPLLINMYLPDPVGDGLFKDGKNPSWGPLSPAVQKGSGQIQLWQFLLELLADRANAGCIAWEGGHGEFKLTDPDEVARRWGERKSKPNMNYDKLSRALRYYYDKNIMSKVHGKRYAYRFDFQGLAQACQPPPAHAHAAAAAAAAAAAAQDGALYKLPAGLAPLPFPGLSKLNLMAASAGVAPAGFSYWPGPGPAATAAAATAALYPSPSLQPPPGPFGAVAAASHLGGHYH
# How it was run: (§1)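 Human transcription factors were made in yeast as GST fusions, captured on glutathione beads and barcoded with DNA. With a tag-only sample included, the pool was incubated with 200 nmole of a random double-stranded 16-mer DNA library in Tris/NaCl/DTT/glycerol buffer at room temperature for 30 min, then crosslinked with 0.1% formaldehyde after washing, ligated by proximity, amplified and sequenced. For binding signal, each hexamer's read frequency for a factor is divided by its frequency for the tag-only sample.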
# [2] = biological target: ETV5 (Homo sapiens, UniProt P41161 1-510); details: protein: recombinant; tags: N-terminal GST; dsDNA, one strand shown
# How it was run: as §1
# [3] = biological target: HSF1 (Homo sapiens, UniProt Q00613 1-529); details: protein: recombinant; tags: N-terminal GST; chain copies: 3; dsDNA, one strand shown
# How it was run: as §1
# [4] = biological target: T2, SPIC (Homo sapiens, UniProt Q8N5J4 1-248); details: protein: recombinant; tags: N-terminal GST; dsDNA, one strand shown
# T2 sequence: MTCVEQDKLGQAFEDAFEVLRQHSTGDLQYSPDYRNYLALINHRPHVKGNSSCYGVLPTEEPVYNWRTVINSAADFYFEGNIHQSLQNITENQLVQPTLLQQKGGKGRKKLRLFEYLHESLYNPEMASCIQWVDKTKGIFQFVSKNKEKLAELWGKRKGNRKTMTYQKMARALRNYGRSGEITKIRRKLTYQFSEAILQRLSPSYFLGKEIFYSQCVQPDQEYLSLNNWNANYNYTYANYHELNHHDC
# How it was run: as §1
# [5] = biological target: ELF4 (Homo sapiens, UniProt Q99607 1-663); details: protein: recombinant; tags: N-terminal GST; dsDNA, one strand shown
# How it was run: as §1
# [6] = biological target: T3, ELK4 (Homo sapiens, UniProt P28324-2 1-405); details: protein: recombinant; tags: N-terminal GST; dsDNA, one strand shown
# T3 sequence: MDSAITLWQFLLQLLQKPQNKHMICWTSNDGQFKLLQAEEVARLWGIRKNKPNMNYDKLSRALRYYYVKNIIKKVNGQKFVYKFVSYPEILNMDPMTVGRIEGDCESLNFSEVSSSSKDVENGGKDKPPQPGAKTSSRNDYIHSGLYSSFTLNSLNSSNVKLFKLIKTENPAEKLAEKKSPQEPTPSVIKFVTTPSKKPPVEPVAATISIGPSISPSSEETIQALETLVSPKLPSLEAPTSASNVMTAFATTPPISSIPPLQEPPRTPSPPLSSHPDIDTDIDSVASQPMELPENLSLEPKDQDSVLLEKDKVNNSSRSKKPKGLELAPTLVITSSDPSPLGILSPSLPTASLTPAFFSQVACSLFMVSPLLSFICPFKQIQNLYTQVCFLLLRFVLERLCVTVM
# How it was run: as §1
# [7] = biological target: T4, ETV2 (Homo sapiens, UniProt O00321 1-342); details: protein: recombinant; tags: N-terminal GST; dsDNA, one strand shown
# T4 sequence: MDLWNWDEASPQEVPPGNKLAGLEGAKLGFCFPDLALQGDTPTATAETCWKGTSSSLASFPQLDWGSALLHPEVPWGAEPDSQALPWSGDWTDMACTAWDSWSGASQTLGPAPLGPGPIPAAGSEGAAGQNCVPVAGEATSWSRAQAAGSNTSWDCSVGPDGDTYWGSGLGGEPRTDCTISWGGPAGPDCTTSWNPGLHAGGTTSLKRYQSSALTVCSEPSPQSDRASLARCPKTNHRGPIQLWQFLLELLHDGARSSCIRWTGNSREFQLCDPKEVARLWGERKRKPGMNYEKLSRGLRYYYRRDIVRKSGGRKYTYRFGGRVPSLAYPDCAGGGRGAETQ
# How it was run: as §1
# [8] = biological target: T5, ELF3 (Homo sapiens, UniProt P78545 1-371); details: protein: recombinant; tags: N-terminal GST; dsDNA, one strand shown
# T5 sequence: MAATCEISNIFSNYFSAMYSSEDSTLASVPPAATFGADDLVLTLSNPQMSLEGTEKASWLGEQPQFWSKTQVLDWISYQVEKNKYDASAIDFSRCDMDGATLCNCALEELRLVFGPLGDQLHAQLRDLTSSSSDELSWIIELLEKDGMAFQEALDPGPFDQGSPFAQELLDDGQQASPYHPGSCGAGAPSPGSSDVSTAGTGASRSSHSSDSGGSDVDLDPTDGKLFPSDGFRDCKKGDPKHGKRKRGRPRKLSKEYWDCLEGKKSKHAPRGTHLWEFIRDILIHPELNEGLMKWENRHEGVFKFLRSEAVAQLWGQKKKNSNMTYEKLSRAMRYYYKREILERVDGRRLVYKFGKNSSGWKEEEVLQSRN
# How it was run: as §1
# [9] = biological target: CRX (Homo sapiens, UniProt O43186 1-299); details: protein: recombinant; tags: N-terminal GST; dsDNA, one strand shown
# How it was run: as §1
# [10] = biological target: ETV1 (Homo sapiens, UniProt P50549 1-477); details: protein: recombinant; tags: N-terminal GST; dsDNA, one strand shown
# How it was run: as §1
# [11] = biological target: T6, ERF (Homo sapiens, UniProt P50548 1-548); details: protein: recombinant; tags: N-terminal GST; dsDNA, one strand shown
# T6 sequence: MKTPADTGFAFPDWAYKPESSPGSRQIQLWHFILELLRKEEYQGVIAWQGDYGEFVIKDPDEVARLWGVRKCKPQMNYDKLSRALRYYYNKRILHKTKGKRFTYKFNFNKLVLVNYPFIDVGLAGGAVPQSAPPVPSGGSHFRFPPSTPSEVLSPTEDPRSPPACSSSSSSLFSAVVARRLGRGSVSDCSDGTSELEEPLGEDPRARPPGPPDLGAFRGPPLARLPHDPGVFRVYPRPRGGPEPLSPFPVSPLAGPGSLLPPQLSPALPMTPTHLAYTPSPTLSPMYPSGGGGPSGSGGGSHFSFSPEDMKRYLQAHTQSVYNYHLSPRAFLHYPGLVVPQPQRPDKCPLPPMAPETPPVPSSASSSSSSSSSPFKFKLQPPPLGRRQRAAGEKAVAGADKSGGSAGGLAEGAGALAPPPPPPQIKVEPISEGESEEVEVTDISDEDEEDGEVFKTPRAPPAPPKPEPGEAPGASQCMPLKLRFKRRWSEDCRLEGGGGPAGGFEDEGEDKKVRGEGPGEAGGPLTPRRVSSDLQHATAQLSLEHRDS
# How it was run: as §1
# [12] = biological target: T7, ETV3L (Homo sapiens, UniProt Q6ZN32 1-361); details: protein: recombinant; tags: N-terminal GST; dsDNA, one strand shown
# T7 sequence: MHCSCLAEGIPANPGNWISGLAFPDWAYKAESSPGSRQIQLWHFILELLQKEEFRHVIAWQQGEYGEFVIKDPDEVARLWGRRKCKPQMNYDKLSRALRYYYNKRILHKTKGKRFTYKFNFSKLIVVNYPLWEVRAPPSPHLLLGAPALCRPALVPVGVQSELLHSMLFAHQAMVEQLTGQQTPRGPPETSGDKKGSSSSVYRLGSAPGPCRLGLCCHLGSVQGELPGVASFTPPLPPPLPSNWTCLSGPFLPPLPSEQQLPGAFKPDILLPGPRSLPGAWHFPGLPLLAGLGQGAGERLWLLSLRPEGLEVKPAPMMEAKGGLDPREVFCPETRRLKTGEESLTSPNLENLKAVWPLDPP
# How it was run: as §1
# [13] = biological target: T8, ETS2 (Homo sapiens, UniProt P15036 1-469); details: protein: recombinant; tags: N-terminal GST; dsDNA, one strand shown
# T8 sequence: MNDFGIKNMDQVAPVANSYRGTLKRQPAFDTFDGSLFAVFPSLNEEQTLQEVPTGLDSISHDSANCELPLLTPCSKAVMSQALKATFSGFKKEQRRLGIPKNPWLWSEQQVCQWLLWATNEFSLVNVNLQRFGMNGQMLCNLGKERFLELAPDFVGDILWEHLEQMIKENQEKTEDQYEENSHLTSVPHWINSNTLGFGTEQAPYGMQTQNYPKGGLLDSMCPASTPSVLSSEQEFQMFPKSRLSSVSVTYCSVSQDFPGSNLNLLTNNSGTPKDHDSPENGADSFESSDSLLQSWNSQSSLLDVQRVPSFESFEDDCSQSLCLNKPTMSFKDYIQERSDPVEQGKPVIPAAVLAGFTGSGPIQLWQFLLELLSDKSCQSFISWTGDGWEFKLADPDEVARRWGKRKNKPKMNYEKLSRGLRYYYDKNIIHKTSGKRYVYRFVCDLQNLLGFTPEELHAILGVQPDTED
# How it was run: as §1
# [14] = biological target: T9, SPDEF (Homo sapiens, UniProt O95238 1-335); details: protein: recombinant; tags: N-terminal GST; dsDNA, one strand shown
# T9 sequence: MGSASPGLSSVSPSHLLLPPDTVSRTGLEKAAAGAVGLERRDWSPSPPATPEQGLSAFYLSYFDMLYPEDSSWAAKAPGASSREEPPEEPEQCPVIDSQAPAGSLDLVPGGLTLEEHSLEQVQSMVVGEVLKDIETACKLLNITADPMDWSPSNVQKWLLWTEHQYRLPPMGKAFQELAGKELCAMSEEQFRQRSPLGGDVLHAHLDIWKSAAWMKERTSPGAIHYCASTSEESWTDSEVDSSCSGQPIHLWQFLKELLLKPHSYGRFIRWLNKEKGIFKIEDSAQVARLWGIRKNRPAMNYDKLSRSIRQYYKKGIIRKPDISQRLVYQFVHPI
# How it was run: as §1
# [15] = biological target: T10, ETV7 (Homo sapiens, UniProt Q9Y603 1-341); details: protein: recombinant; tags: N-terminal GST; dsDNA, one strand shown
# T10 sequence: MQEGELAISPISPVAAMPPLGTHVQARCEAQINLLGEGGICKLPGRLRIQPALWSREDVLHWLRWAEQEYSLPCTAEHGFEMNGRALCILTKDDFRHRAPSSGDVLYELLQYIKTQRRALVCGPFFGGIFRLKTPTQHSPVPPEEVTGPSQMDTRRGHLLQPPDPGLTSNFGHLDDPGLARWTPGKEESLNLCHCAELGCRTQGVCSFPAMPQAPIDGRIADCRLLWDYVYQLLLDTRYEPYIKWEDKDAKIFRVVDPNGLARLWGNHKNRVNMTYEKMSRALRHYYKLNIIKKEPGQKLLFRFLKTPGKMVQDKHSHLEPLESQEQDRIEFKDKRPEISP
# How it was run: as §1
# [16] = biological target: T11, ELF5 (Homo sapiens, UniProt Q9UKW6-2 1-255); details: protein: recombinant; tags: N-terminal GST; dsDNA, one strand shown
# T11 sequence: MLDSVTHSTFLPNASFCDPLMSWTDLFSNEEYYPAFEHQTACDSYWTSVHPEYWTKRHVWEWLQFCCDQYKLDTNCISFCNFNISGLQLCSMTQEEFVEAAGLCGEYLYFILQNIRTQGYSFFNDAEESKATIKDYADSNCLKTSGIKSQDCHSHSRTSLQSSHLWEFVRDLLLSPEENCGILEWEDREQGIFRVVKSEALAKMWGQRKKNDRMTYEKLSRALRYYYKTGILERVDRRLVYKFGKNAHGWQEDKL
# How it was run: as §1
# [17] = biological target: T12, ETV3 (Homo sapiens, UniProt P41162-2 1-143); details: protein: recombinant; tags: N-terminal GST; dsDNA, one strand shown
# T12 sequence: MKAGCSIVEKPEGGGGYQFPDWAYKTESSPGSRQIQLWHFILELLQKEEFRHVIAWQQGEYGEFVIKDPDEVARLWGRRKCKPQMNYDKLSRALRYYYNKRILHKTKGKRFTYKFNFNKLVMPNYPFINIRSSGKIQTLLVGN
# How it was run: as §1
# [18] = biological target: ETV6 (Homo sapiens, UniProt P41212 1-452); details: protein: recombinant; tags: N-terminal GST; dsDNA, one strand shown
# How it was run: as §1
# Sequence of CRX (O43186 whole entry): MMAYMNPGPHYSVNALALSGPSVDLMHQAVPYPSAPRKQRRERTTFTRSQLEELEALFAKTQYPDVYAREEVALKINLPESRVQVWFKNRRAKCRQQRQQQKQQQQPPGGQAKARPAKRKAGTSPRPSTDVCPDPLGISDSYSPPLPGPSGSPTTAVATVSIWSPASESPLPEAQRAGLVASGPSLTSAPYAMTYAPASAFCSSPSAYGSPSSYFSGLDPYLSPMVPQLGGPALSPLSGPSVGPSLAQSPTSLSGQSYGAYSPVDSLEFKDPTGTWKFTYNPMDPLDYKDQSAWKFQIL
# Sequence of HSF1 (Q00613 whole entry): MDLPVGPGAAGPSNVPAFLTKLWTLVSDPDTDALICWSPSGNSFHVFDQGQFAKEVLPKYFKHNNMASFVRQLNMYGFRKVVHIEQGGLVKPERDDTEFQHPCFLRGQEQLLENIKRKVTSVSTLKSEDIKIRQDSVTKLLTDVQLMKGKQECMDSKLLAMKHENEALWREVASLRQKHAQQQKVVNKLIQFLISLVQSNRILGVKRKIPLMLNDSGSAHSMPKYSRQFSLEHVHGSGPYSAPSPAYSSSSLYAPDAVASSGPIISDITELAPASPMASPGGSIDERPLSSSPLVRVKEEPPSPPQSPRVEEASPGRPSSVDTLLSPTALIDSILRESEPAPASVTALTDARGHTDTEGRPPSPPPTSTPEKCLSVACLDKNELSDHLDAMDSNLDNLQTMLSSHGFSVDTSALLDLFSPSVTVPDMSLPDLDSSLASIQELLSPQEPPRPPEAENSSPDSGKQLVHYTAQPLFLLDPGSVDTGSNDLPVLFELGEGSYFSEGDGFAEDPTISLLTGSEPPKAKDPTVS
# Sequence of ETV5 (P41161 whole entry): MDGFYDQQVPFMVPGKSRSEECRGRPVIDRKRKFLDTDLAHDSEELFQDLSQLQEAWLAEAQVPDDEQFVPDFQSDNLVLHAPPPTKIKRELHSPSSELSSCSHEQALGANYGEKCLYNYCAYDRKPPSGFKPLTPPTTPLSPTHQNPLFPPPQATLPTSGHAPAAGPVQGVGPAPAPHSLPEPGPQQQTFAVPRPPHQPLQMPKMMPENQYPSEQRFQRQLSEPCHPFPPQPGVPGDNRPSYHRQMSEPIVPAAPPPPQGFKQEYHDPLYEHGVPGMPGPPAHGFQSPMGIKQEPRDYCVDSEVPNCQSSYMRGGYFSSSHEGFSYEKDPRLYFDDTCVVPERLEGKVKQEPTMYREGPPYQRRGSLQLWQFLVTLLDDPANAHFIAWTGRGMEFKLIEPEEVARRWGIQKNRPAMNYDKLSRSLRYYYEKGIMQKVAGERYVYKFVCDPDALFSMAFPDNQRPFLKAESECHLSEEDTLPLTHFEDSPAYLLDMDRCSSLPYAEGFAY
# Sequence of ELF4 (Q99607 whole entry): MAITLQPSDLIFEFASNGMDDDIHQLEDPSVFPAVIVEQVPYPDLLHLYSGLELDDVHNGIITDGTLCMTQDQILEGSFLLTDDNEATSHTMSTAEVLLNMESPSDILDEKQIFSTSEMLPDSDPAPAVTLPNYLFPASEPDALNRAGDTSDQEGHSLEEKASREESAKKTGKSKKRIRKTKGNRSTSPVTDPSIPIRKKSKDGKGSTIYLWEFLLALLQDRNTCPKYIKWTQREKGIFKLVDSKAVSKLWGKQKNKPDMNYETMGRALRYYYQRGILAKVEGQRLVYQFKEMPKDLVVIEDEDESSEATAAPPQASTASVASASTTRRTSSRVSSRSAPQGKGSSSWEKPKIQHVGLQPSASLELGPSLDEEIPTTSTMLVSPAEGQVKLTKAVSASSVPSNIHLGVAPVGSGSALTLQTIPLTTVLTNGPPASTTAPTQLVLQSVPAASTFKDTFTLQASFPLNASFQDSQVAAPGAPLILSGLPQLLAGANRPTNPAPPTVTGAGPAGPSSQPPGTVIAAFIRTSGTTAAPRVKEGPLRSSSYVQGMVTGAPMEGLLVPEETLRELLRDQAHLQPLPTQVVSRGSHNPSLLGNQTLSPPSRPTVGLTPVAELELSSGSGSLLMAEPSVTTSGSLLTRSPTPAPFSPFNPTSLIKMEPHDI
# Sequence of ETV1 (P50549 whole entry): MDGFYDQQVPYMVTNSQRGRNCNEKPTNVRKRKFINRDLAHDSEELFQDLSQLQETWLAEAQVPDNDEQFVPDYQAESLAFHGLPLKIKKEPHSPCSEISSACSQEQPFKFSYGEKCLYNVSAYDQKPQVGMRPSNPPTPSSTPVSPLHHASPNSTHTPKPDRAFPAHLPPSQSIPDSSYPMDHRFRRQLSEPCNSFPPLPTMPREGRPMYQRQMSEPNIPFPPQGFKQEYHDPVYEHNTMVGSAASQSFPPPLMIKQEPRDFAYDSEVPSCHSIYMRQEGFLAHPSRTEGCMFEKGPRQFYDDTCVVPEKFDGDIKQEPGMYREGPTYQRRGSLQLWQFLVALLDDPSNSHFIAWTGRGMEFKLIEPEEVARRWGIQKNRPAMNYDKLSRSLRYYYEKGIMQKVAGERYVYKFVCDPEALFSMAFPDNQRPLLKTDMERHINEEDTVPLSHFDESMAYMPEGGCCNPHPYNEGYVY
# Sequence of ETV6 (P41212 whole entry): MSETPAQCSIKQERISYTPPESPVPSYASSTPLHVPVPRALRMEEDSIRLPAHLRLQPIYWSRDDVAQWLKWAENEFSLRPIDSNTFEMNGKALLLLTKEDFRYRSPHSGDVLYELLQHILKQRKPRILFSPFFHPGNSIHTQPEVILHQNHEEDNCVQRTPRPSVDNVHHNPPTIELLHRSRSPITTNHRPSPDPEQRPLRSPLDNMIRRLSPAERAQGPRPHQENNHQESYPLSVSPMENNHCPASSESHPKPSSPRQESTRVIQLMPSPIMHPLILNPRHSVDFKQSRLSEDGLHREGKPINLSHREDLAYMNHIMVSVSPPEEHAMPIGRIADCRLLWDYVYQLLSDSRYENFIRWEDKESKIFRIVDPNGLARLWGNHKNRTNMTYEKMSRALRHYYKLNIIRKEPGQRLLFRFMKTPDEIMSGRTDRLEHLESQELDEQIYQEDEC
sequence,measurement,setting,value
TCTATT,binding signal,[1],"1.22 fold enrichment (6-mer frequency, TF over GST control)"
same,binding signal,[2],"1.3 fold enrichment (6-mer frequency, TF over GST control)"
same,binding signal,[3],"1.43 fold enrichment (6-mer frequency, TF over GST control)"
same,binding signal,[4],"1.57 fold enrichment (6-mer frequency, TF over GST control)"
same,binding signal,[5],"1.27 fold enrichment (6-mer frequency, TF over GST control)"
same,binding signal,[6],"1.25 fold enrichment (6-mer frequency, TF over GST control)"
same,binding signal,[7],"1.16 fold enrichment (6-mer frequency, TF over GST control)"
same,binding signal,[8],"1.35 fold enrichment (6-mer frequency, TF over GST control)"
same,binding signal,[9],"1.37 fold enrichment (6-mer frequency, TF over GST control)"
same,binding signal,[10],"1.25 fold enrichment (6-mer frequency, TF over GST control)"
same,binding signal,[11],"1.26 fold enrichment (6-mer frequency, TF over GST control)"
same,binding signal,[12],"1.28 fold enrichment (6-mer frequency, TF over GST control)"
same,binding signal,[13],"1.23 fold enrichment (6-mer frequency, TF over GST control)"
same,binding signal,[14],"1.37 fold enrichment (6-mer frequency, TF over GST control)"
same,binding signal,[15],"1.11 fold enrichment (6-mer frequency, TF over GST control)"
same,binding signal,[16],"1.18 fold enrichment (6-mer frequency, TF over GST control)"
same,binding signal,[17],"1.25 fold enrichment (6-mer frequency, TF over GST control)"
same,binding signal,[18],"1.29 fold enrichment (6-mer frequency, TF over GST control)"
